Screening results (PubChem)
Pf Dd2 growth – qHTS Primary assay for Inhibitors of Plasmodium falciparum Dd2 growth in vitro; P. falciparum Dd2 growth, SYBR Green, 72 h; Potency, µM (top dose mostly 28.9 µM), for inactives: top-dose activity, negative = inhibition, actives largely listed as inhibitors; 120,000 tested, 4.3% active; active = well fitted inhibition curve with a large enough effect;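 note: plate controls were DMSO vehicle for no effect and reference drug for full effect; nearly all actives have a fitted effect of over 65% in size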
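Infected erythrocytes (Dd2, 0.3% parasitemia, 2.5% hematocrit final) are added to compound in RPMI-1640/Albumax II medium, grown 72 h at 37C in low oxygen, then lysed with saponin/Triton-X containing SYBR Green and read by fluorescence.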
An asterisk follows results filed as active; i = inactive; [ ] = another dose, or the depositor's remark. Only a selection was taken, and hits are over-represented in it overall. Potency is the fitted concentration of half-maximal effect.

SMILES	Pf Dd2 growth
Cc1ccc2[nH]c(=O)c(CCC(=O)N(C)Cc3cn(C)nc3C)cc2c1	-16%
Cc1cccc(CN2CCN(Cc3nc(-c4cccs4)oc3C)CC2CCO)n1 (configuration not stated)	11µM*
CCCN(C)C(=O)CC1Sc2ncccc2N(CCC)C1=O (configuration not stated)	5%
CCc1ccc(NC(=O)CC2C(=O)N(c3ccc(C)cc3)C(=O)N2C2CCCC2)cc1 (configuration not stated)	11µM*
FC(F)(F)CN1C2CCC1CN(c1nccc(C(F)(F)F)n1)C2	16%
COCC(=O)N[C@@H]1CCC[C@@H](C(=O)NCc2ccc(OC)cc2)CC(=O)N(C)C1	i
C=CCNC(=O)c1coc(COc2ccc3c(c2)C(c2ccc(C)cc2)N(C(=O)C2CC2)CC3)n1 (configuration not stated)	-14%
CN1CCN(c2ccc(-c3nccc4c(=O)cc(N(C)C5CCOCC5)oc34)cn2)CC1	i
O=C(NC1CCc2nn(CC3CC3)c(=O)n2CC1)c1cc(C2CC2)[nH]n1 (configuration not stated)	-8%
COc1ccc2c(c1)c(CN1CCC3(CC1)CC(O)CCO3)cn2C (configuration not stated)	-2%
O=C(NCc1cccc(F)c1)c1ccc2nccn2c1	-12%[44.1 µM]
Cc1cc(C)n(-c2nnc(Nc3ccc(C)c(C)c3)c3ccccc23)n1	-22%
C[C@H](C(=O)N1Cc2ccccc2CC2(CCN(CC3CCNCC3)CC2)C1)c1ccccc1	11%
CN1CCCN(C(=O)c2ccccc2C(F)(F)F)c2ccccc21	i
Cn1cnnc1-c1nn(C)c2c1CNCC2	-1%
O=C(Nc1ccc2ncnc(N3CCCCC3)c2c1)c1ccc(F)c(F)c1	-7%
CCOC(=O)c1ccccc1NC(=O)CN1C(=O)NC(c2ccc(Cl)cc2)C2=C1COC2=O (configuration not stated)	-3%
Cc1noc(-c2cn(C3CCN(C(=O)COc4ccccc4)CC3)nn2)n1	i
CN1C[C@@H](NC(=O)c2ccccn2)C[C@H]1c1nc(-c2ccc(Cl)cc2)no1	i
O=C(NCc1ccc(Cl)nc1)c1cn2c(n1)CN(C(=O)OCc1ccccc1)CC2	-6%
CCC(CC)CC(=O)N1CCCC(Nc2ccc3c(c2)OCCO3)C1 (configuration not stated)	7%
Cc1noc(C)c1[S+](=O)([O-])N1CCC2(CC1)C(=O)NN=C2c1ccncc1	5%
O=C(NCc1nnc2c(-c3nc(C4CC4)no3)cccn12)c1cc(F)ccc1F	-23%
Cc1cnc(C2CCC2)n1CC1CCN(C(=O)C(C)c2ccccc2)CC1 (configuration not stated)	8.9µM*
CCCCN1C(=O)CC[C@H]2CN(C(=O)C3CCC(OC)CC3)CC[C@H]21 (some centres not stated)	-16%
SMILES	Pf Dd2 growth
C[C@H](O)c1onc(-c2ccccc2)c1C(=O)NC(C)(C)C	3%[44.1 µM]
COCCC(=O)N1C[C@@H]2CCCN3CCC[C@@H]([C@H]23)[C@H]1CCCC(=O)Nc1ccccc1	-17%
COCCNC(=O)C1c2ccccc2C(=O)N(Cc2ccco2)C12CCCC2 (configuration not stated)	-5%
O=C(NCc1ccccc1)N[C@H]1CO[C@H]2[C@@H]1OC[C@@H]2n1nnnc1Oc1cccc(N2CCOCC2)c1	-14%
CC(C)(C)c1coc([C@@H]2COCCN2Cc2ccccc2)n1	-26%[44.1 µM]
O=C(NC1CC(=O)N(Cc2ccccc2C(F)(F)F)C1)C1CCOCC1 (configuration not stated)	13%
O=C(Nc1ccc2nc(SCC(=O)N3CCCC3)sc2c1)c1ccccc1	-14%
Cc1ccc2oc(-c3ccc(C)c(NC(=O)c4ccc(N5CCC(C)CC5)c([N+](=O)[O-])c4)c3)nc2c1	29%
Cc1ccc(S(=O)(=O)N2C[C@@H](C(N)=O)[C@H](C3CCN(C)CC3)C2)cc1Cl	-4%
CC1CN(C(=O)N2CCC(C(=O)NCc3cccs3)CC2)c2cc(Cl)ccc2O1 (configuration not stated)	-18%
Cc1ccc(C)c(Nc2nn3c(=O)c4ccc(C(=O)NCCC5=CCCCC5)cc4nc3s2)c1	10µM*
Cc1cc2cc(-c3c(C)noc3C)nc(NC3CC3)c2o1	-9%[44.1 µM]
COc1ccc(-c2nc3scc(CCNC(=O)c4cccc(Br)c4)n3n2)cc1	1µM*
COc1cc(NC(=O)Cn2c(N3CCc4ccccc4C3)nc(C)cc2=O)cc(OC)c1OC	-23%
Cc1noc(-c2cccn3c(CNC(=O)c4cccc(N(C)C)c4)nnc23)n1	0.56µM*
Cc1ccc(Nc2c(-c3ccc(N4CCOCC4)cc3)nc3cccc(C)n23)cc1	-18%
CC(C)N1CCC2(CC1)CNCc1ccccc1O2	i
COc1ccc(-c2noc(-c3cccn3CC(=O)Nc3ccccc3C(C)C)n2)cc1F	21%
Cc1ccc(-c2cc3c(=O)n(CCNC(=O)c4ccccc4F)ccn3n2)cc1C	i
CC(=O)Nc1ccc(CN2CCC3(CC2)CC(=O)c2ccc(Cl)cc2O3)cc1	i
COc1ccc(C(=O)N2CCC3(COc4ccncc4[S+](=O)([O-])N3)C2)cc1 (configuration not stated)	10%
CCNC(=O)c1cccnc1OC1CCN(Cc2ccccn2)C1 (configuration not stated)	i
O=S1(=O)N(Cc2ccccc2)CCCN1Cc1cccc(Cl)c1	9%
COc1ccccc1CC(=O)N1CCCc2ncc(C(=O)NCCOc3ccccc3)cc21	i
O=C1CO[C@H]2CCN(Cc3cccc(OC(F)(F)F)c3)CC[C@@H]2N1Cc1c[nH]c2ccccc12	7.9µM*
SMILES	Pf Dd2 growth
Cc1cnccc1CNC(=O)CC(c1cccc(O)c1)c1cccc(Cl)c1 (configuration not stated)	-16%
O=C(/C=C/c1ccccc1)Nc1nc2n(n1)C(c1ccc(F)cc1)C=C(c1ccccc1)N2 (configuration not stated)	10µM*
COc1ccc(-n2c(/C=C/c3c(C)[nH]c4ccccc34)nc3ccccc3c2=O)cc1	-14%
CC(=O)NCCC(=O)N1Cc2ccccc2CC2(CCCN2CC2CCCCC2)C1 (configuration not stated)	8.9µM*
CCCCn1cc(S(=O)(=O)c2ccc(C)c(C)c2)c(=O)c2cc(F)c(N(CC)CC)cc21	13µM*
Cc1nn(-c2ccccc2)c(C)c1[C@@H]1C=C[C@@H](NC(=O)c2ccco2)C1	10µM*
CCc1nc(-c2c3n(c(=O)n(CC(=O)Nc4ccccc4)c2=O)CCCCC3)no1	-19%
Cc1ccc(-c2cn(C3CN(C(=O)C(C)CN4CCOCC4)C3)nn2)cc1 (configuration not stated)	-15%
CCCCc1ccc(NC(=O)CN2C(=O)C(c3ccccc3)=NC23CCCC3)cc1	i
COc1ccc(CNC(=O)c2cc3cn(C(C)C)cc3s2)cc1	i
COc1cccc(CNC(=O)[C@@H]2C[C@@H](O)CN2C2CCN(C(=O)Cc3cccc(F)c3)CC2)c1	i
Cc1cc(F)ccc1OC1CN([S+](=O)([O-])c2cccc(C(F)(F)F)c2)C1	-5%
Cc1csc(NC(=O)C2c3ccccc3C(=O)N(Cc3ccccc3)C23CCCC3)n1 (configuration not stated)	3.5µM*
Cc1cc(C)n(CCC(=O)N2CCC(Cc3nncn3-c3ccccc3)CC2)n1	-3%
O=C1CO[C@H]2CN(Cc3ccc4c(c3)OCO4)C[C@H]2N1Cc1ccccn1	i
Cc1ccc(CN2C[C@@H]3C(C(N)=O)=NO[C@@H]3C2)nc1	20%[44.1 µM]
